PubChem BioAssay (Tox21)
Results filed as inconclusive are left out. The source made the active and inactive calls. Unless noted, the call rests on the fitted dose curve.

Columns and labels:
[1] = Nuclear factor erythroid 2-related factor 2/antioxidant responsive element (Nrf2/ARE) small molecule agonists: qHTS cell viability counter screen in human keratinocytes (AID 1919968; active means well fitted curve in the direction sought with a large enough effect in the repeat runs; an effect the other way counts as inactive or inconclusive; further: nearly all actives have a fitted effect of over 55% in size)
Outline: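 CellTiter-Fluor fluorescence, read 1 h after reagent, gave viability in the same wells as the ARE-luciferase assay. KeratinoSens cells (1,500/well) had 23 h compound exposure at 37 C/5% CO2 following 5 h plating.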

[2] = Nuclear factor erythroid 2-related factor 2/antioxidant responsive element (Nrf2/ARE) small molecule agonists: luciferase reporter gene qHTS assay in human keratinocytes (AID 1919969); further: nearly all actives have a fitted effect of over 35% in size
[3] = target: Gonadotropin-releasing hormone receptor (Homo sapiens) (UniProt P30968); assay: Human gonadotropin-releasing hormone receptor (GnRHR) small molecule agonists, calcium flux assay in GnRHR-HEK293 cells (AID 1920063); further: nearly all actives have a fitted effect of over 35% in size
Outline: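 Agonist mode: compounds at 15 concentrations, in triplicate, went onto calcium dye-loaded GnRHR-HEK293 cells. Intracellular calcium was then followed as 480/540 nm fluorescence at 1 s intervals over 3 min.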

[4] = target: KiSS-1 receptor (Homo sapiens) (UniProt Q969F8); assay: Human kisspeptin (KISS1R) small molecule agonists, calcium flux assay in KISS1R-HEK293 cells (AID 1920064; active means well fitted curve in the direction sought with a large enough effect in the repeat runs; an effect the other way counts as inactive or inconclusive)
Outline: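 Agonist mode: intracellular calcium rise tracked at 1 s intervals over 3 min (480/540 nm) immediately after compound addition to dye-loaded KISS1R-HEK293 stable cells. Each compound tested at 15 concentrations in triplicate.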

[5] = G protein-coupled receptor (GPCR) small molecule agonists, calcium flux assay: HEK293 wild type cell line counter screen (AID 1920065)
Outline: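 Calcium flux counter screen: compound added in agonist mode at 15 concentrations in triplicate to dye-loaded parental HEK293 cells. Fluorescence (480/540) read kinetically for 3 min; ATP served as positive control.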

[6] = p53 small molecule agonists, cell-based qHTS assay with human liver microsomes (AID 1963577)
Outline: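 Compounds act here after metabolic activation: human liver microsomes and NADPH, both at 0.5 mg/mL final, were co-added to p53RE-bla cells. Incubation ran 16 h at 37 C, followed by LiveBLAzer detection.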

[7] = p53 small molecule agonists, cell-based qHTS assay with rat liver microsomes (AID 1963578)
Outline: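 Read-out is beta-lactamase reporter fluorescence (LiveBLAzer, 2 h, room temperature, dark) in p53RE-bla cells treated 16 h at 37 C with compound, rat liver microsomes and NADPH, both 0.5 mg/mL final.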

[8] = p53 small molecule agonists, cell-based qHTS assay with human liver microsomes: qHTS cell viability counter screen (AID 1963579); further: nearly all actives have a fitted effect of over 45% in size
Outline: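 Cells carrying the p53 response-element beta-lactamase reporter are treated for 16 h at 37 C with test compounds in the presence of human liver microsomes and NADPH (both 0.5 mg/mL final); ATP-based CellTiter-Glo luminescence then reports viability.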

[9] = p53 small molecule agonists, cell-based qHTS assay with rat liver microsomes: qHTS cell viability counter screen (AID 1963580); further: nearly all actives have a fitted effect of over 45% in size
Outline: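 Cytotoxicity counter screen: intracellular ATP read by CellTiter-Glo luminescence in the p53 reporter wells. HCT-116 p53RE-bla cells were treated for 16 h at 37 C alongside rat liver microsomes and NADPH, each 0.5 mg/mL final.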

[10] = p53 small molecule agonists, cell-based qHTS assay: qHTS cell viability counter screen (AID 1963581); further: nearly all actives have a fitted effect of over 45% in size
Outline: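 Counter screen read by CellTiter-Glo luminescence (ATP content, 30 min at room temperature), run in the same wells as the beta-lactamase reporter read. HCT-116 p53RE-bla cells saw compounds for 16 h at 37 C.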

[11] = p53 small molecule agonists, cell-based qHTS assay (AID 1963582; active means well fitted activation curve with a large enough effect in the signal ratio in the repeat runs, not every such curve was filed as active; the % refers to the signal ratio)
Outline: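 Read-out is beta-lactamase FRET fluorescence after 2 h at room temperature with LiveBLAzer B/G substrate. p53 response element-bla cells were treated 16 h at 37 C with compounds in DMSO, added 5 h after seeding.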

[12] = target: 5-hydroxytryptamine receptor 2A (Homo sapiens) (UniProt P28223); assay: 5-hydroxytryptamine receptor 2A (HTR2A) small molecule antagonists, cell-based qHTS assay (AID 1963586); further: nearly all actives have a fitted effect of over 45% in size
Outline: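 CHO cells stably expressing human HTR2A were plated for 18 h at 37 C, then loaded with calcium dye for 1 h. Compounds were preincubated 5 min at room temperature before DOI (4 nM solution) was added. Kinetic fluorescence was read for 3 min.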

[13] = target: 5-hydroxytryptamine receptor 2A (Homo sapiens) (UniProt P28223); assay: 5-hydroxytryptamine receptor 2A (HTR2A) small molecule agonists, cell-based qHTS assay (AID 1963587); further: nearly all actives have a fitted effect of over 30% in size
Outline: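 Kinetic calcium-flux fluorescence (2 min, 1 sec intervals) after compound addition in agonist mode. HTR2A-CHO cells were cultured 18 h, then dye-loaded 1 h at 37 C.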

[14] = target: Muscarinic acetylcholine receptor M1 (Homo sapiens) (UniProt P11229); assay: Cholinergic receptor muscarinic 1 (CHRM1) small molecule antagonists, cell-based qHTS assay (AID 1963588); further: nearly all actives have a fitted effect of over 40% in size
Outline: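 Compounds were tested at 15 concentrations in three independent runs. Dye-loaded CHRM1-CHO cells were exposed 5 min at room temperature before stimulation by acetylcholine added at 50nM. Intracellular calcium was read kinetically on FDSS for 3 min.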

[15] = target: Muscarinic acetylcholine receptor M1 (Homo sapiens) (UniProt P11229); assay: Cholinergic receptor muscarinic 1 (CHRM1) small molecule agonists, cell-based qHTS assay (AID 1963589); further: nearly all actives have a fitted effect of over 35% in size
Outline: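 Agonist-mode calcium-flux screen: compounds at 15 concentrations, three independent runs, were pin-transferred onto dye-loaded human CHRM1-CHO cells. Fluorescence was then recorded kinetically every second over minutes.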

[16] = cAMP Responsive Elements (CRE) small molecule agonists, cell-based qHTS assay (AID 1963590)
Outline: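 Agonist mode: compound added to CRE-bla HEK 293T cells (2,000/well, 18 h after plating) for 3 h at 37 C/5% CO2. Reporter activity detected via FRET beta-lactamase substrate, 2 h room-temperature loading.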

[17] = cAMP Responsive Elements (CRE) small molecule antagonists, cell-based qHTS assay (AID 1963591; active means well fitted inhibition curve with a large enough effect in the signal ratio in the repeat runs, not every such curve was filed as active; the % refers to the signal ratio)
Outline: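 Antagonist mode: compounds are added alongside the adenylyl cyclase activator NKH477 (0.25 uM final) to CRE-bla HEK293T cells for 3 h. LiveBLAzer FRET substrate, 2 h at room temperature, reports bla expression.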

[18] = target: Beta-2 adrenergic receptor (Homo sapiens) (UniProt P07550); assay: Adrenergic beta2 receptor (ADRB2) small molecule antagonists, cell-based qHTS assay (AID 1963592); further: series mostly up to about 92 µM; nearly all actives have a fitted effect of over 50% in size
Outline: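 Assay format: CHO-ADRB2 cells, 18-20hr seeding at 37C/5% CO2, then compound plus 1nM isoproterenol agonist mix for 0.5hr RT. Homogeneous time-resolved fluorescence cAMP detection after 1hr, expressed as 665/615 nm ratio.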

[19] = target: D(2) dopamine receptor (Homo sapiens) (UniProt P14416); assay: Dopamine D2 receptor (DRD2) small molecule agonists, cell-based qHTS assay (AID 1963594); further: nearly all actives have a fitted effect of over 35% in size
Outline: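 cAMP accumulation in DRD2-HEK293 cells measured by HTRF after 1 h detection; compounds added 10 min before NKH477 (200nM […]) forskolin-analogue stimulation, 30 min at room temperature, with Ro20-1724 present at 0.1 mM final.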

[20] = target: D(2) dopamine receptor (Homo sapiens) (UniProt P14416); assay: Dopamine D2 receptor (DRD2) small molecule antagonists, cell-based qHTS assay (AID 1963595; active means well fitted inhibition curve with a large enough effect in the signal ratio in the repeat runs, with a control signal flat; the % refers to the signal ratio)
Outline: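 Cells were plated and grown for 24 h at 37 °C. Ro20-1724 (0.1 mM final) went in first, then compound for 10 min. NKH477 (200 nM) with quinpirole (12 nM) followed for 30 min at RT, then HTRF detection reagents for 1 h.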
On the % scale 0 is the no-effect control and ±100 the full control effect.

Sequence of KiSS-1 receptor (Homo sapiens) (Q969F8 whole entry, looked up): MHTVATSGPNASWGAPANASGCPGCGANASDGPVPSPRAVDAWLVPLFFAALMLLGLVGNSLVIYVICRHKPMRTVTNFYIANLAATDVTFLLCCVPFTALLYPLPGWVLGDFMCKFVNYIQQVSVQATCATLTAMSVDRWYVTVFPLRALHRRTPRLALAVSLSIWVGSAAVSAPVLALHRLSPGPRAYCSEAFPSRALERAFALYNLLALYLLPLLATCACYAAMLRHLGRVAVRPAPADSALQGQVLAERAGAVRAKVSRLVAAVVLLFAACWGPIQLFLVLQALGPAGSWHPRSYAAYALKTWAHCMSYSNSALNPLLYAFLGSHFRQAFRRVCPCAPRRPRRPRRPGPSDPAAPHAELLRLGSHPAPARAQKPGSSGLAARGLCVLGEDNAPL
Sequence of Muscarinic acetylcholine receptor M1 (Homo sapiens) (P11229 whole entry, looked up): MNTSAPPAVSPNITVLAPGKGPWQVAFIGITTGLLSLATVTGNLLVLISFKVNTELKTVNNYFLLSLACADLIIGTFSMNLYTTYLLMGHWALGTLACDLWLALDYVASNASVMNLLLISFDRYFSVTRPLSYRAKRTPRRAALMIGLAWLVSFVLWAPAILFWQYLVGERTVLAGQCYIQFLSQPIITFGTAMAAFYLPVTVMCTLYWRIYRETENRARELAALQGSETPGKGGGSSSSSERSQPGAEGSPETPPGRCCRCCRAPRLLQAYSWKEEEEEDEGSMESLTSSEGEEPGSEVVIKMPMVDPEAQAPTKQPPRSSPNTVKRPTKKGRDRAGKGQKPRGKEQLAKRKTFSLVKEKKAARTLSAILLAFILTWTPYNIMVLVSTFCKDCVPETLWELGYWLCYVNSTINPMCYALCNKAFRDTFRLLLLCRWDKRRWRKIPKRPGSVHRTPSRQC
Sequence of Beta-2 adrenergic receptor (Homo sapiens) (P07550 whole entry, looked up): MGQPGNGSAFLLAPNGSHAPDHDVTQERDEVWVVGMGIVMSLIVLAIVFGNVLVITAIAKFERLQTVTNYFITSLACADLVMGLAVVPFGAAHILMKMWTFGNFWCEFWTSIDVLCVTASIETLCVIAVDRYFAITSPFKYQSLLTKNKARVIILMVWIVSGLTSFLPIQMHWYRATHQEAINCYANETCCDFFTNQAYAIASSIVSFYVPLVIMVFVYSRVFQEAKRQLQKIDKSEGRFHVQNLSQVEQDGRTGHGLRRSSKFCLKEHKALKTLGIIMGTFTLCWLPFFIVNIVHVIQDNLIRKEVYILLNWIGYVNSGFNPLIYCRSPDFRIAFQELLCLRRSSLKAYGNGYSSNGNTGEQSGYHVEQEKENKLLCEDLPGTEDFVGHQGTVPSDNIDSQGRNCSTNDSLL
Sequence of Gonadotropin-releasing hormone receptor (Homo sapiens) (P30968 whole entry, looked up): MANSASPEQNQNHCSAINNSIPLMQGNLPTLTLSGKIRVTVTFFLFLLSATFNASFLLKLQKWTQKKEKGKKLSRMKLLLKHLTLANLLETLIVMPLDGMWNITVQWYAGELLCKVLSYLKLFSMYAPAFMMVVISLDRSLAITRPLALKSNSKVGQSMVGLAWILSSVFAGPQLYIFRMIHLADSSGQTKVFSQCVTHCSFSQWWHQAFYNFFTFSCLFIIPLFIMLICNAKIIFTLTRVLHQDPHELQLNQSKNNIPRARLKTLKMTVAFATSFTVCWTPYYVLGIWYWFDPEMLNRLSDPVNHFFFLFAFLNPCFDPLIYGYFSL
Sequence of 5-hydroxytryptamine receptor 2A (Homo sapiens) (P28223 whole entry, looked up): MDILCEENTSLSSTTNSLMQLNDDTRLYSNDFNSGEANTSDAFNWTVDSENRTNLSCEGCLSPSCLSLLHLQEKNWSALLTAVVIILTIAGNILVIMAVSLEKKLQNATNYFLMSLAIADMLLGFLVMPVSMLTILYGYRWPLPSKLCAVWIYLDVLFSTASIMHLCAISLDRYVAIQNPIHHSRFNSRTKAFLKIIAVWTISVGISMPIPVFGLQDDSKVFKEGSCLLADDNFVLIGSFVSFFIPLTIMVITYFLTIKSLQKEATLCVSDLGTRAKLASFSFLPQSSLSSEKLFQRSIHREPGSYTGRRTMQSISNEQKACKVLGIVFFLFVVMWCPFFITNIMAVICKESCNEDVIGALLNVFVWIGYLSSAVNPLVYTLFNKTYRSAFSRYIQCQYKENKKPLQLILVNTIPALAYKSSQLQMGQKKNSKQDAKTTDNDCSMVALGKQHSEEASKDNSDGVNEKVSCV
Sequence of D(2) dopamine receptor (Homo sapiens) (P14416 whole entry, looked up): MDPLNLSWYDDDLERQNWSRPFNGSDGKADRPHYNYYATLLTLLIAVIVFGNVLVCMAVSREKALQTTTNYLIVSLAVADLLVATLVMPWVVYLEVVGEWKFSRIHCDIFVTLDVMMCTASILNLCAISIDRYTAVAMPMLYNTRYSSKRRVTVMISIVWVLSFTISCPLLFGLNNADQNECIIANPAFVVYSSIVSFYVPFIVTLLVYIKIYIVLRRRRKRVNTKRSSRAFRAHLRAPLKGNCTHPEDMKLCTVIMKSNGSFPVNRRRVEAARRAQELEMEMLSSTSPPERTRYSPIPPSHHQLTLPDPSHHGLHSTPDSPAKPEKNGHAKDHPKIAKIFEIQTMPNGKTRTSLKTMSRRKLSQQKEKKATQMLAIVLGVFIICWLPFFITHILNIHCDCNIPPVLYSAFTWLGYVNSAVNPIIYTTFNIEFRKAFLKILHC

CCc1nccnc1C
inactive: Potency [1] | Potency [2] | Potency [3] | outcome [4] | outcome [5] | Potency [6] | Potency [7] | Potency [8] | Potency [9] | Potency [10] | Potency [11] | Potency [12] | Potency [13] | Potency [14] | Potency [15] | Potency [16] | Potency [17] | Potency [18] | Potency [19] | Potency [20]

O=[N+]([O-])c1cccc(I)c1
inactive: Potency [1] | Potency [2] | Potency [3] | outcome [4] | outcome [5] | Potency [6] | Potency [7] | Potency [8] | Potency [9] | Potency [10] | Potency [11] | Potency [12] | Potency [13] | Potency [14] | Potency [15] | Potency [16] | Potency [17] | Potency [18] | Potency [19]

CCCCC(=O)O[C@]1(C(=O)CO)[C@H](C)C[C@H]2[C@@H]3CCC4=CC(=O)C=C[C@]4(C)[C@@]3(F)[C@@H](O)C[C@@]21C
inactive: Potency [1] | Potency [2] | Potency [3] | outcome [4] | outcome [5] | Potency [6] | Potency [7] | Potency [8] | Potency [9] | Potency [10] | Potency [11] | Potency [12] | Potency [13] | Potency [14] | Potency [15] | Potency [16] | Potency [17] | Potency [18] | Potency [19] | Potency [20]

CCC1CO1 (stereo not given)
inactive: Potency [1] | Potency [2] | Potency [3] | outcome [4] | outcome [5] | Potency [6] | Potency [7] | Potency [8] | Potency [9] | Potency [10] | Potency [11] | Potency [12] | Potency [13] | Potency [14] | Potency [15] | Potency [16] | Potency [17] | Potency [18] | Potency [19]

CC(C)(C)C(=O)O
inactive: Potency [1] | Potency [2] | Potency [3] | outcome [4] | outcome [5] | Potency [6] | Potency [7] | Potency [8] | Potency [9] | Potency [10] | Potency [11] | Potency [12] | Potency [13] | Potency [14] | Potency [15] | Potency [16] | Potency [17] | Potency [18] | Potency [19] | Potency [20]

Cc1[nH]c(=O)c(C#N)cc1-c1ccc2nccn2c1
inactive: Potency [1] | Potency [2] | Potency [3] | outcome [4] | outcome [5] | Potency [6] | Potency [7] | Potency [8] | Potency [9] | Potency [10] | Potency [11] | Potency [12] | Potency [13] | Potency [14] | Potency [15] | Potency [16] | Potency [17]

CCN(CC)C(C)=O
inactive: Potency [1] | Potency [2] | Potency [3] | outcome [4] | outcome [5] | Potency [6] | Potency [7] | Potency [8] | Potency [9] | Potency [10] | Potency [11] | Potency [12] | Potency [13] | Potency [14] | Potency [15] | Potency [16] | Potency [17] | Potency [18] | Potency [19] | Potency [20]

Cc1ccc(N)nc1
inactive: Potency [1] | Potency [2] | Potency [3] | outcome [4] | outcome [5] | Potency [6] | Potency [7] | Potency [8] | Potency [9] | Potency [10] | Potency [11] | Potency [12] | Potency [13] | Potency [14] | Potency [15] | Potency [16] | Potency [17] | Potency [18] | Potency [19] | Potency [20]

CCCCCCOC(=O)CCCCC(=O)OCCCCCC
inactive: Potency [1] | Potency [2] | Potency [3] | outcome [4] | outcome [5] | Potency [6] | Potency [7] | Potency [8] | Potency [9] | Potency [10] | Potency [11] | Potency [12] | Potency [13] | Potency [14] | Potency [15] | Potency [16] | Potency [17] | Potency [18] | Potency [19] | Potency [20]

CCCCCCCCCCOc1cc2c(=O)c(C(=O)OCC)c[nH]c2cc1OCC
inactive: activity change, negative = cytotoxicity [1] -4.24% [at 8.39 µM] | activity, positive = activation [2] -2.6% [at 8.39 µM] | activity change [3] 0.343% [at 5.22 µM, active compounds read high] | activation [4] -0.128% [at 6.97 µM] | activation [5] 0.101% [at 5.23 µM] | activation [6] 2.59% [at 5.99 µM] | activation [7] 0.878% [at 5.99 µM] | activity change, negative = cytotoxicity [8] 0.282% [at 5.99 µM] | activity change, negative = cytotoxicity [9] 11.2% [at 5.99 µM] | activity change, negative = cytotoxicity [10] -13% [at 5.99 µM] | activation [11] 4.71% [at 5.99 µM] | activity, negative = inhibition [12] 23.4% [at 5.62 µM] | activation [13] 1.5% [at 7.02 µM] | activity, negative = inhibition [14] -9.72% [at 5.58 µM] | activation [15] 0.0185% [at 6.97 µM] | activation [16] 0.069% [at 8.39 µM] | activity change, negative = inhibition [17] 0.102% [at 8.39 µM] | activity change, negative = inhibition [18] 4.81% [at 8.39 µM] | activation [19] -15.9% [at 8.39 µM] | activity change, negative = inhibition [20] 8.14% [at 8.38 µM]

CCC1(C)NC(=O)NC1=O (stereo not given)
inactive: Potency [1] | Potency [2] | Potency [3] | outcome [4] | outcome [5] | Potency [6] | Potency [7] | Potency [8] | Potency [9] | Potency [10] | Potency [11] | Potency [12] | Potency [13] | Potency [14] | Potency [15] | Potency [16] | Potency [17] | Potency [18] | Potency [19] | Potency [20]

C=CCOc1c(Br)cc(Br)cc1Br
inactive: Potency [1] | Potency [2] | Potency [3] | outcome [4] | outcome [5] | Potency [6] | Potency [7] | Potency [8] | Potency [9] | Potency [10] | Potency [11] | Potency [12] | Potency [13] | Potency [14] | Potency [15] | Potency [16] | Potency [17] | Potency [18] | Potency [19] | Potency [20]

C=C(C)C(=O)OCC(C)(C)COC(=O)C(=C)C
inactive: Potency [1] | Potency [2] | Potency [3] | outcome [4] | outcome [5] | Potency [6] | Potency [7] | Potency [8] | Potency [9] | Potency [10] | Potency [11] | Potency [12] | Potency [13] | Potency [14] | Potency [15] | Potency [16] | Potency [17] | Potency [18] | Potency [19] | Potency [20]
